In PubChem BioAssay (NCATS) one finds Potency data, which are given here for 32 compounds.

Values without a mark were called inactive. Active and inactive are the calls of the source. Unless noted, the call rests on the fitted dose curve. Some results are limits rather than exact numbers.
Potency means the concentration at half of the fitted maximal effect.

The target of one assay is Glucocorticoid receptor (Homo sapiens) (UniProt P04150). Nature of the assay: GR-GFP Redistribution (AID 450;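 active means compounds whose dose series gives a full or clear partial fitted curve of increased nuclear translocation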). The conditions noted are these: U2OS GR-GFP nuclear translocation, laser cytometry, 2 h.
Glucocorticoid receptor (Homo sapiens), sequence (P04150 whole entry, looked up): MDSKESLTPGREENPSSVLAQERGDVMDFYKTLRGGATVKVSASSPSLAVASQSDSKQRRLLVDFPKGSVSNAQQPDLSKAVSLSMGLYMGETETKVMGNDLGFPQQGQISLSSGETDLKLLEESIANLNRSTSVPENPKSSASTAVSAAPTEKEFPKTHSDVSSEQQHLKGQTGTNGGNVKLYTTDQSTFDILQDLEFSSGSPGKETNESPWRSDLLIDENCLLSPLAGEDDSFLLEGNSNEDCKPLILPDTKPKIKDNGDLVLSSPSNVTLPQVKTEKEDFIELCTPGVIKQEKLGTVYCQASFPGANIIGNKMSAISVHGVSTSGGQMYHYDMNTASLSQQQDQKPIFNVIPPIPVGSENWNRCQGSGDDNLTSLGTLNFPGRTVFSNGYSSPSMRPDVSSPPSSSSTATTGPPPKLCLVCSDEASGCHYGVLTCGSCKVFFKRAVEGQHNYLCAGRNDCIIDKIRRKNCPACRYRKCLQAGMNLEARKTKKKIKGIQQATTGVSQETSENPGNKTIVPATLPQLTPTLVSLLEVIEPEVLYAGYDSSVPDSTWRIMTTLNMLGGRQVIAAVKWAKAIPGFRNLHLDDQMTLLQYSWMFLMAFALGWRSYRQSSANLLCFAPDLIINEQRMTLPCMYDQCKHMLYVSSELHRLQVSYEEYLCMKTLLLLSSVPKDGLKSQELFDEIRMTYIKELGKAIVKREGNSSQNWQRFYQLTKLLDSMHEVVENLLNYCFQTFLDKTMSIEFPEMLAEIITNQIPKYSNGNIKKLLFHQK
As for `CCO[C@H]1O[C@@H]([C@H](COCc2ccccc2)OCc2ccccc2)[C@@H](OCc2ccccc2)[C@H]1O`, the Potency was above 20.6 µM.
For the compound `C1CCC(C(C[C@@H]2CCCCN2)C2CCCCC2)CC1`, the Potency was above 20.6 µM.
As to `CC(C)(C)NC(=O)[C@@H]1C[C@H]2CCCC[C@@H]2CN1C[C@H](O)[C@H](Cc1ccccc1)NC(=O)[C@@H](CC(N)=O)NC(=O)c1ccc2ccccc2n1`, the Potency was above 20.6 µM.
Regarding `COC(=O)C1=C(C)NC(C)=C(C(=O)OCCN(C)Cc2ccccc2)[C@H]1c1cccc([N+](=O)[O-])c1`, the Potency is above 20.6 µM.
The same measure, in the same setting: the same measure for `COc1cccc(-c2nc(NCCc3c[nH]c4ccc(OC)cc34)c3ccccc3n2)c1`: above 46 µM.
As for `C[C@@H](Cc1cccc(C(F)(F)F)c1)NCCOC(=O)c1ccccc1`, the Potency was above 20.6 µM.
In the case of `C=Cc1c(C)c2cc3nc(cc4[nH]c(cc5nc(cc1[nH]2)C(C)=C5CCC(=O)O)c(CCC(=O)OC)c4C)[C@@]1(C)C3=CC=C(C(=O)OC)[C@H]1C(=O)OC` (tested in a mixture with another compound), the Potency is above 20.6 µM.
Consider `Nc1ncnc2c1ncn2[C@@H]1O[C@H](COP(=O)(O)O)[C@@H](O)[C@@H]1O`, for which the Potency is above 20.6 µM.
With `CO[C@]1(NC(=O)[C@H](C(=O)O)c2ccc(O)cc2)C(=O)N2C(C(=O)O)=C(CSc3nnnn3C)CO[C@H]21`, the Potency was above 20.6 µM.
Take `COc1ccc2c(c1)N(C[C@@H](C)CN(C)C)c1ccccc1S2`: the Potency is above 20.6 µM.
In the case of `O[C@@](CCN1CCCCC1)(c1ccccc1)[C@@H]1C[C@H]2C=C[C@@H]1C2`, the Potency is above 20.6 µM.
In the case of `O=C1C=CC(=O)c2c1ccc1c2ccc2ccccc21`, the Potency is above 20.6 µM.
The same measure, in the same setting: the same measure for `C[C@@](N)(C(=O)O)c1cccc(CC(=O)O)c1`: above 46 µM.
Consider `C/C(=C\CNc1ncnc2nc[nH]c12)CO`, for which the Potency is above 46 µM.
Take `CCC(=O)[C@@]1(C)[C@H](C)C[C@@H]2[C@@H]3CCC4=CC(=O)C=C[C@@]4(C)[C@H]3[C@H](O)C[C@]21C`: the Potency is 0.000592 µM (active).
As for `Nc1ncn([C@H]2O[C@@H](CO)[C@@H](O)[C@@H]2O)c(=O)n1`, the Potency was above 20.6 µM.
As for `COc1cc2ccc(=O)oc2c(O)c1O`, the Potency was above 46 µM.
For `C[C@@H]1O[C@H](O[C@@H]2[C@H](C)O[C@H](O[C@@H]3[C@H](C)O[C@H](O[C@H]4CC[C@]5(C)[C@@H](CC[C@@H]6[C@H]5C[C@@H](O)[C@]5(C)[C@@H](C7=CC(=O)OC7)CC[C@]65O)C4)C[C@@H]3O)C[C@@H]2O)C[C@H](O)[C@@H]1O`, the Potency is above 20.6 µM.
Still for that read-out and setting: the same measure for `CCC(C)(C)C(=O)O[C@@H]1C[C@H](C)C=C2C=C[C@H](C)[C@@H](CC[C@H]3C[C@@H](O)CC(=O)O3)[C@H]21`: above 20.6 µM.
`Cc1onc(-c2c(F)cccc2Cl)c1C(=O)N[C@H]1C(=O)N2[C@H]1SC(C)(C)[C@H]2C(=O)O`: the Potency was above 20.6 µM.
`CCN(CC)[C@@H](C)CN1c2ccccc2Sc2ccccc21`: the Potency was above 20.6 µM.
Consider `O=c1cc(-c2cccc(O)c2)oc2cc(O)ccc12`, for which the Potency was above 46 µM.
With `COC(=O)[C@@H]1[C@@H]2C[C@H]3c4[nH]c5cc(OC)ccc5c4CCN3C[C@@H]2C[C@H](OC(=O)/C=C\c2cc(OC)c(OC)c(OC)c2)[C@H]1OC`, the Potency was above 20.6 µM.
Same read-out and setting: the same measure for `CO[C@@H]1CC[C@@]2(C)[C@@H](CC[C@@]3(C)[C@H]2CC=C2[C@H]4CC(C)(C)[C@H](O)[C@@H](OC(C)=O)[C@]4(CO)[C@H](O)C[C@]23C)[C@@]1(C)CO` (tested in a mixture with another compound): above 20.6 µM.
On the same count and under the same terms, the same measure for `CC=C(/C(=C/C)c1ccc(O)cc1)c1ccc(O)cc1`: above 20.6 µM; for `Cc1ccnc(N)c1`: above 46 µM.

The target is the same in a further assay. Nature of the assay: GR-EFC Redistribution (AID 451). Particulars: CHO-K1 GR-EFC translocation, beta-gal luminescence, 2 h. An outline of the steps: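 CHO-K1 cells expressing nuclear EA and GR-ED fragments of b-gal; compounds titrated up to 46 uM final, 2 h at 37 C. GR nuclear translocation read as complemented b-gal luminescence after 1 h RT detection.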
For the compound `Cc1cc2ccc(=O)oc2cc1OC[C@@H](O)C(C)(C)O`, the Potency is above 46 µM.
As to `C1CCC(C(C[C@@H]2CCCCN2)C2CCCCC2)CC1`, the Potency was above 20.6 µM.
Still for that read-out and setting: in the case of `Nc1ncnc2c1nc(Br)n2[C@H]1O[C@H]2COP(=O)(O)O[C@H]2[C@@H]1O` it was above 46 µM; in that of `CC(C)(C)NC(=O)[C@@H]1C[C@H]2CCCC[C@@H]2CN1C[C@H](O)[C@H](Cc1ccccc1)NC(=O)[C@@H](CC(N)=O)NC(=O)c1ccc2ccccc2n1`, above 20.6 µM.
With `COC(=O)C1=C(C)NC(C)=C(C(=O)OCCN(C)Cc2ccccc2)[C@H]1c1cccc([N+](=O)[O-])c1`, the Potency was above 20.6 µM.
The same measure, in the same setting: in the case of `CC/C=C\C[C@H]1C(=O)CC[C@@H]1CC(=O)O` it was above 46 µM; in that of `COc1cccc(-c2nc(NCCc3c[nH]c4ccc(OC)cc34)c3ccccc3n2)c1`, above 46 µM.
As for `C[C@@H](Cc1cccc(C(F)(F)F)c1)NCCOC(=O)c1ccccc1`, the Potency was above 20.6 µM.
For the compound `C=Cc1c(C)c2cc3nc(cc4[nH]c(cc5nc(cc1[nH]2)C(C)=C5CCC(=O)O)c(CCC(=O)OC)c4C)[C@@]1(C)C3=CC=C(C(=O)OC)[C@H]1C(=O)OC` (tested in a mixture with another compound), the Potency is above 20.6 µM.
On to `C=C(C)[C@H]1CC[C@]2(C(=O)O)CC[C@]3(C)[C@@H](CC[C@H]4[C@@]5(C)CC[C@@H](O)C(C)(C)[C@@H]5CC[C@@]43C)[C@H]12`, for which the Potency was above 20.6 µM.
Turning to `Nc1ncnc2c1ncn2[C@@H]1O[C@H](COP(=O)(O)O)[C@@H](O)[C@@H]1O`, the Potency was above 20.6 µM.
Same read-out and setting: the same measure for `CO[C@]1(NC(=O)[C@H](C(=O)O)c2ccc(O)cc2)C(=O)N2C(C(=O)O)=C(CSc3nnnn3C)CO[C@H]21`: above 20.6 µM; for `COc1ccc2c(c1)N(C[C@@H](C)CN(C)C)c1ccccc1S2`: above 20.6 µM; for `CCN(CC)CCOC(=O)[C@@H](c1ccccc1)C1CCCCC1`: above 20.6 µM.
Turning to `O=C1C=CC(=O)c2c1ccc1c2ccc2ccccc21`, the Potency was above 20.6 µM.
As for `C[C@@](N)(C(=O)O)c1cccc(CC(=O)O)c1`, the Potency was above 46 µM.
The same measure, in the same setting: in the case of `CCC(=O)[C@@]1(C)[C@H](C)C[C@@H]2[C@@H]3CCC4=CC(=O)C=C[C@@]4(C)[C@H]3[C@H](O)C[C@]21C` it was 0.00311 µM (active); in that of `Nc1ncn([C@H]2O[C@@H](CO)[C@@H](O)[C@@H]2O)c(=O)n1`, above 20.6 µM.
Consider `COc1cc2ccc(=O)oc2c(O)c1O`, for which the Potency was above 46 µM.
On the same count and under the same terms, in the case of `C[C@@H]1O[C@H](O[C@@H]2[C@H](C)O[C@H](O[C@@H]3[C@H](C)O[C@H](O[C@H]4CC[C@]5(C)[C@@H](CC[C@@H]6[C@H]5C[C@@H](O)[C@]5(C)[C@@H](C7=CC(=O)OC7)CC[C@]65O)C4)C[C@@H]3O)C[C@@H]2O)C[C@H](O)[C@@H]1O` it was above 20.6 µM; in that of `CCC(C)(C)C(=O)O[C@@H]1C[C@H](C)C=C2C=C[C@H](C)[C@@H](CC[C@H]3C[C@@H](O)CC(=O)O3)[C@H]21`, above 20.6 µM.
With `Cc1onc(-c2c(F)cccc2Cl)c1C(=O)N[C@H]1C(=O)N2[C@H]1SC(C)(C)[C@H]2C(=O)O`, the Potency was above 20.6 µM.
As to `CCN(CC)[C@@H](C)CN1c2ccccc2Sc2ccccc21`, the Potency is above 20.6 µM.
Regarding `O=c1cc(-c2cccc(O)c2)oc2cc(O)ccc12`, the Potency is above 46 µM.
For the compound `CO[C@@H]1CC[C@@]2(C)[C@@H](CC[C@@]3(C)[C@H]2CC=C2[C@H]4CC(C)(C)[C@H](O)[C@@H](OC(C)=O)[C@]4(CO)[C@H](O)C[C@]23C)[C@@]1(C)CO` (tested in a mixture with another compound), the Potency was above 20.6 µM.
As for `CC[C@H](C(=O)[C@H](C)[C@H](O)[C@H](C)CCc1ccc(C)c(O)c1C(=O)O)[C@H]1O[C@](CC)([C@@H]2CC[C@@](O)(CC)[C@H](C)O2)C[C@H]1C`, the Potency was above 20.6 µM.
In the case of `CC=C(/C(=C/C)c1ccc(O)cc1)c1ccc(O)cc1`, the Potency is above 20.6 µM.
As to `Cc1ccnc(N)c1`, the Potency was above 46 µM.
